The whole screen tested about 1,600 compounds, of which about 25 (2%) were called active. Inconclusive results (about 7%) are left out. Calls follow the shape of the dose curve; as a rule, active = well fitted inhibition curve with a large enough effect; inconclusive = small, poorly fitted or top-dose-only effect, or effect the other way; inactive = no such curve, though single readings can be large or run the other way. Only a selection was taken, and actives are over-represented in it overall.
target: Runt-related transcription factor 1 (Homo sapiens) + Core-binding factor subunit beta (Homo sapiens) (UniProt Q01196+Q13951); assay: qHTS Assay for Compounds Blocking the Interaction Between CBF-beta and RUNX1 for the Treatment of Acute Myeloid Leukemia: Hit Validation with Orthogonal Assay; details: CBFbeta-RUNX1 binding orthogonal assay, biochemical; series mostly up to 41 µM; activity change, negative = inhibition: at the top concentration
Sequence (Q01196 whole entry, looked up): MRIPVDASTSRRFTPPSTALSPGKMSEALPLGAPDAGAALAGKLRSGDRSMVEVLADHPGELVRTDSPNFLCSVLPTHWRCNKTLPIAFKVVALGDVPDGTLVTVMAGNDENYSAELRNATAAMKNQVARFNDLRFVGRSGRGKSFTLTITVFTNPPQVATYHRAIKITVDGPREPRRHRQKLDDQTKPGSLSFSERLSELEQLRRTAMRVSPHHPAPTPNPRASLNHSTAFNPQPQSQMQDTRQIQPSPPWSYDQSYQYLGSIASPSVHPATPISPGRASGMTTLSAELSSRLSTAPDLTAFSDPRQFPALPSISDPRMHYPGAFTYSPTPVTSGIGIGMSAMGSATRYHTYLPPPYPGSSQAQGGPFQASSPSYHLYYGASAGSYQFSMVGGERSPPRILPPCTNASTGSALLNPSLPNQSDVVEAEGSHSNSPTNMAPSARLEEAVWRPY
Sequence (Q13951 whole entry, looked up): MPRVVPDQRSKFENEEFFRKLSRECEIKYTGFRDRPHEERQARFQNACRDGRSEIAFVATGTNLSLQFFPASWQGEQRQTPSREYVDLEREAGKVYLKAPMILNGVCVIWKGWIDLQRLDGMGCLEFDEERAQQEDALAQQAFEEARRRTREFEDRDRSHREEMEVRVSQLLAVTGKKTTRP
Outline: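 Compound was incubated for 30 min with biotin-RUNX1 plus His6-CBF-beta at 30 nM per protein. Binding was then detected by TR-FRET between terbium anti-His antibody and 5 nM streptavidin-XL665, read after 90 min, in the same buffer as the AlphaScreen primary assay.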
% is scaled to controls: 0 for no effect and ±100 for the full control effect; potency is read from the fitted curve at half-maximal effect.

Activity change, negative = inhibition, inactive:
CSc1cccc(NC(=O)Nc2ccccc2C(N)=O)c1 3.24%
COc1cc(C(=O)NC(=S)Nc2ccc3c(c2)OCO3)cc(OC)c1OC 2.92%
CSCC[C@H](NC(=O)OC(C)(C)C)C(=O)N/N=C/c1cccc2nccnc12 33.1%
O=C(O)C1CCc2sc3[nH]c(=S)n(-c4ccccc4)c(=O)c3c21 (centres undefined) 12.3%
CCCCc1c(C)nc(N2CCCC2)[nH]c1=O 0.526%
Cc1nn2c(NCCN(C)C)c3c(nc2c1-c1ccccc1)CCCC3 -6.26%
Cn1nc(-c2ccccc2)cc1NS(=O)(=O)c1ccccc1 14.9%
O=C(/C=C/c1cn(CC(O)CN2CCOCC2)c2ccccc12)c1cccs1 (centres undefined) 4.2%
CCN(CC)S(=O)(=O)c1cccc(NC2=NCCCCC2)c1 -3.88%
CCn1cc(C(c2ccccc2)C(C(C)=O)[N+](=O)[O-])c2ccccc21 (centres undefined) 13.1%
CC(C)c1nc2oc3c(N(C)CCO)ncnc3c2c2c1CCC2 -6.9%
Cc1nnc(NC(=O)c2ccccc2NC(=O)c2ccccc2)s1 -23.7%
CN(C)c1ccc(NC(=O)Nc2csc3ccccc23)cc1 -4.5%
COc1ccc2nc(-c3ccc(Cl)cc3)cc(C(=O)O)c2c1 34.7%
Cc1cc(=O)n2[nH]c(CCC(=O)O)nc2n1 14.9%
CCOc1nsc(OCC)n1 8.39%
COc1ccc(C2=NOC(CNC(=S)N3CCOCC3)C2)cc1 (centres undefined) 8.59%
COc1ccc2[nH]c(C(=O)N3CCCN(Cc4ccc(F)cc4)CC3)cc2c1 13.2%
COc1cccc(/C=N/NC(=O)c2cnccn2)c1OC 12.2%
Cn1cccc1/C=C1\SC(=S)N(NC(=O)c2ccc(F)cc2)C1=O 33.1%
Cc1nc(SCc2cccc(F)c2)c2oc3ccccc3c2n1 -3.14%
O=C(O)C1Nc2c(O)cc(Cl)c([N+](=O)[O-])c2C2C=CCC12 (centres undefined) -29.8%
CN(C)c1cc(-c2ccc(Cl)cc2Cl)oc(=O)c1Cl 32.5%
O=C(O)CSCC(=O)N1CCCN(c2nc3ccc(Cl)cc3s2)CC1 -5.09%
c1ccc(-c2ccc(C3=Nn4c(nnc4-c4cccs4)SC3)cc2)cc1 2.54%
COc1ccc(NS(=O)(=O)c2ccc(Cl)s2)cn1 7.73%
O=C(Nc1ccc(Cl)cc1)NC1CCCCNC1=O (centres undefined) 2.89%
c1ccc(C2=Nn3c(Cn4nnc5ccccc54)nnc3SC2)cc1 -10.8%
COc1ccccc1C1CCN(C(=O)c2ccco2)CC1 13.8%
O=C(CCl)NCCCN(C(=O)C(Cl)Cl)c1ccc([N+](=O)[O-])cc1 20.2%
CN(C)S(=O)(=O)c1ccc(Cl)c(NC(=O)CN2CCN(Cc3ccc4c(c3)OCO4)CC2)c1 7.92%
O=C(/C=C/c1cn(CC(O)CN2CCCCC2)c2ccccc12)c1ccccc1 (centres undefined) 7.34%
CCSc1cc(Cl)nc(N)n1 17.2%
S=c1[nH]nc(-c2cccs2)n1C1CCCCC1 -14.4%
O=C(O)CC(CCc1ccccc1)OC1OC(CO)C(O)C(O)C1O (centres undefined) -29.1%
NS(=O)(=O)c1ccc(N/N=C/c2ccc(C(=O)O)cc2)c([N+](=O)[O-])c1 94.8%
CC(C)NC(=O)NNC(=O)Cn1nnc(-c2cccc(Cl)c2Cl)n1 2.25%
CCOC(=O)c1cnc2c(F)ccc(F)c2c1Sc1ccccc1 8.39%
Cn1ncc(Br)c1N1C(=O)CCC1=O 1.93%
CCN1C/C(=C/c2cccs2)c2nc3ccccc3c(C(=O)O)c2C1 30.8%
O=C1NCCc2c1[nH]c1ccccc21 -12%
CCOC(=O)c1cn2nc(Oc3ccc(C(=O)OC)cc3)ccc2n1 -15.3%
O=[N+]([O-])c1ccc(-c2cn3c(n2)CCC3)cc1 27.4%
O=C(Oc1c(-c2ccccc2)c(=O)n2c3c(cccc13)CC2)c1ccccc1 -10%
CCC12CCCN3CCc4c(n(c5ccccc45)C(O)(C(=O)OC)C1)C32 (centres undefined) 36%
NCCc1ccc(O)c(O)c1 -0.396% [at 82.4 µM]
CC(=O)c1ccc(S(=O)(=O)N2Cc3ccccc3CC2C(=O)O)cc1 (centres undefined) -4.12%
Cc1onc(-c2ccccc2)c1C(=O)NNC(=S)NC(=O)c1ccc2c(c1)OCO2 0.0734%
CCCc1cc(=O)oc2c(CN(CC)CC)c(O)c(Cl)cc12 19.6%
Oc1ccccc1/C=N/Nc1nn[nH]n1 6.96%
Brc1ccc(C2=Nn3c(Cn4nnc5ccccc54)nnc3SC2)cc1 -8.99%
COc1cc(/C=N\NC(=O)CNC(=O)C(c2ccccc2)c2ccccc2)ccc1O 11.9%
C/C(Cc1ccccc1)=N\NC(=O)CNC(=O)c1ccc(Cl)cc1Cl -5.63%
O=S(=O)(c1ccc(F)cc1F)N1CCCN(c2ccc(C(F)(F)F)cn2)CC1 5.71%
CC(C)(C)OC(=O)N1CCCN(C(=O)Nc2ccc(C(F)(F)F)cc2)CC1 9.91%
Fc1ccc(C(CCNCc2cccs2)c2ccco2)cc1 (centres undefined) 10.9%
CCNC(=S)Nc1ccc(NC(=O)c2ccccc2O)cc1 16.3%
CN1CCN(C(=O)C23CC4CC(C)(CC(C)(C4)C2)C3)CC1 -9.9%
CCCSc1nnc(NC(=O)Nc2ccc(C)cc2)s1 -0.563%
CCC(=O)Nc1cccc(C(=O)OC)c1 1.37%
Cc1cc(-c2ccccc2C(=O)Nc2ccccc2O)on1 -2.53%
COc1ccc(C(=O)NC(=S)Nc2ccc(CN3CCOCC3)cc2)cc1 -9.35%
O=[N+]([O-])c1cc(Cl)cc(/C=N/NC(=S)Nc2ccc(S(=O)(=O)N3CCOCC3)cc2)c1O 36.7%
CCN(CC)S(=O)(=O)c1ccc(/C=C/C(=O)Nc2ccc(N3CCOCC3)cc2)cc1 8.12%
O=C(O)/C=C/c1cn(-c2ccccc2)nc1-c1ccc(-c2ccc([N+](=O)[O-])cc2)o1 17.8%
CC(=O)CCn1cc([N+](=O)[O-])nc1C -5.17%
CCCSc1cc(Cl)nc(N)n1 -0.0734%

Potency, active:
CCc1cccc(NC(=O)CCCCCC2NC(=O)NC2C)c1 (centres undefined) 56.2 nM
O=C1OCC2OC(O)C(O)C(O)C2OC(=O)c2cc(O)c(O)c(O)c2-c2c(O)c(O)c3oc(=O)c4c(c(O)c(O)c5oc(=O)c2c3c54)-c2c1cc(O)c(O)c2O (centres undefined) 398 nM
O=C(O)C[C@@H]1C(=O)O[C@@H]2C(COC(=O)c3cc(O)c(O)c(O)c3)O[C@@H](OC(=O)c3cc(O)c(O)c(O)c3)[C@@H](OC(=O)c3cc(O)c(O)c4c3[C@H]1[C@H](O)C(=O)O4)[C@H]2OC(=O)c1cc(O)c(O)c(O)c1 (some centres undefined) 89.1 nM
O=C(NC(=S)NNC(=O)c1ccccc1O)c1ccco1 3160 nM
Cc1ccc(Cl)cc1NC(=S)N(CCN(C)C)C(C)c1ccccn1 (centres undefined) 1220 nM
O=C(OCC1OC(OC(=O)c2cc(O)c(O)c(OC(=O)c3cc(O)c(O)c(O)c3)c2)[C@@H](OC(=O)c2cc(O)c(O)c(OC(=O)c3cc(O)c(O)c(O)c3)c2)C(OC(=O)c2cc(O)c(O)c(OC(=O)c3cc(O)c(O)c(O)c3)c2)C1OC(=O)c1cc(O)c(O)c(OC(=O)c2cc(O)c(O)c(O)c2)c1)c1cc(O)c(O)c(OC(=O)c2cc(O)c(O)c(O)c2)c1 (some centres undefined) 10000 nM
O=C(O[C@@H]1OC2COC(=O)c3cc(O)c(O)c(O)c3-c3c(cc(O)c(O)c3O)C(=O)O[C@@H]([C@H]1O)[C@@H]2O)c1cc(O)c(O)c(O)c1 891 nM
